Measurements reported in PubChem BioAssay (NCI).
This is part of a sample that, as a whole, favours compounds with a hit. Of some 83,000 tested, about 20% had one in any assay.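 The test compound was applied at a single concentration to cells in 96-well plates for 48 hours, and percent growth was recorded.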 A number with no mark means an inactive call. Calls of active or inactive are those of the source. Rule for the calls: active = growth percent below 10; inactive = the rest.

Experiments:
Experiment in all cases: NCI-60 one-dose screen, 48 h (100 = growth as untreated, 0 = no growth, -100 = all killed)
Settings in all cases: 10 µM unless noted
[1] = test system: NCI-H23 lung
[2] = test system: NCI-H226 lung
[3] = test system: NCI-H322M lung
[4] = test system: HOP-62 NSCLC
[5] = test system: NCI-H460 lung
[6] = test system: HOP-92 NSCLC
[7] = test system: NCI-H522 lung
[8] = test system: A549/ATCC NSCLC
[9] = test system: 786-0 renal
[10] = test system: COLO 205 colon
[11] = test system: DU-145 prostate
[12] = test system: K-562 leukemia
[13] = test system: MALME-3M melanoma
[14] = test system: MDA-MB-231 breast
[15] = test system: RXF 393 renal
[16] = test system: SF-268 CNS
[17] = test system: SF-295 CNS
[18] = test system: SF-539 CNS
[19] = test system: UACC-257 melanoma
[20] = test system: M14 melanoma

Row | Structure (SMILES) | growth [1] | growth [2] | growth [3] | growth [4] | growth [5] | growth [6] | growth [7] | growth [8] | growth [9] | growth [10] | growth [11] | growth [12] | growth [13] | growth [14] | growth [15] | growth [16] | growth [17] | growth [18] | growth [19] | growth [20]
1 | COc1cc(OC)c(/C=C/C(=O)c2c(N)cc(OC)cc2OC)c(OC)c1 | 8.81% (active) | 75% | 54.4% | 43.6% | 2.53% (active) | 26.6% | -11.8% (active) | 27.4% | 35.2% | -24.4% (active) | 12.6% | 13.9% | 63.6% | 41.2% | -46.1% (active) | 42.6% | 4.26% (active) | -6.02% (active) | 49.4% | 18.2%
2 | C=C(C)[C@@H]1CC[C@]2(COCCCN)CC[C@]3(C)[C@H](CC[C@@H]4[C@@](C)(CCCNCCCN)[C@H](C(=C)C)CC[C@]43C)[C@@H]12 | -53.5% [100 µM] (active) | -41.6% [100 µM] (active) | -76.2% [100 µM] (active) | -47.7% [100 µM] (active) | -74.7% [100 µM] (active) | -69.5% [100 µM] (active) | -49.8% [100 µM] (active) | -55.7% [100 µM] (active) | -49.7% [100 µM] (active) | -50.3% [100 µM] (active) | -83.4% [100 µM] (active) | -34.1% [100 µM] (active) | -58.2% [100 µM] (active) | -63.8% [100 µM] (active) | -48.6% [100 µM] (active) | -58.7% [100 µM] (active) | -52.7% [100 µM] (active) | -62.2% [100 µM] (active) | -74.1% [100 µM] (active) | -35.4% [100 µM] (active)
3 | O=C1Cc2c(sc3c(F)cccc23)C(c2ccccc2[N+](=O)[O-])N1 (stereo not given) | 98.6% | 79.3% | 99% | 91.5% | 76.9% | 92.2% | 102% | 106% | 110% | 113% | 107% | 97.1% | 94.5% | 84.9% | 125% | 93.8% | 101% | 89.4% | 120% | 101%
4 | CC[C@@H]1NC(=O)[C@@H]2CCCCN2C(=O)[C@@H]2CCCN2C(=O)[C@@H](NC(=O)[C@H](Cc2cc(F)cc(F)c2)NC(=O)Nc2ccc(C3CC3)cc2F)[C@H](C)OC(=O)[C@@H]2C[C@@H](C)CN2C1=O | 25.7% | 15.5% | 41.1% | 26.7% | 13.5% | -3.81% (active) | 19.9% | 19.9% | 16.4% | -40.4% (active) | 20% | 10.4% | 16.9% | -31.2% (active) | -4.47% (active) | 22% | -10.1% (active) | 24.1% | 10.7% | 16.8%
5 | CCN(CCNc1ccc(C)c2sc3cc(Cl)ccc3c(=O)c12)CC(C)O (stereo not given) | 92.9% | 134% | 95.9% | 76% | 3.16% (active) | 29.8% | 28.3% | 34.7% | 41.9% | -34% (active) | 82.5% | 3.01% (active) | 82.1% | -11.8% (active) | -39.2% (active) | 82.8% | 97.3% | 59.4% | -61.1% (active) | -50.5% (active)
6 | COc1ccc(C=C2c3ccccc3-c3ccccc32)cc1 | 67.6% | 68.6% | 72.2% | 55.2% | 30.6% | 67.3% | 13.7% | 52.2% | 58.5% | 29.6% | 84.6% | 18.8% | 63.5% | 59.2% | 54.5% | 53.8% | 31.7% | 43.7% | 52.3% | 30%
7 | COc1cc(-c2nc(SCCC(C)C)nc(Nc3ccc(S(N)(=O)=O)cc3)c2C#N)cc(OC)c1OC | 51.2% | 44% | 72.7% | 33.5% | 19.7% | 2.39% (active) | 45% | 26.4% | 31.4% | 29.8% | 43.1% | 7.52% (active) | 19.1% | 25.1% | 10.1% | 42.4% | 21.8% | 38.6% | 46% | 20.6%
8 | CCOC(=O)c1c[nH]n2c(=S)ncnc12 | 97.4% | 97.4% | 110% | 89.8% | 115% | 113% | 96.8% | 106% | 95.8% | 100% | 108% | 106% | 109% | 109% | 113% | 98.5% | 109% | 105% | 102% | 103%
9 | Cc1ccc(NC(=O)N[C@@H](Cc2cc(F)cc(F)c2)C(=O)N[C@@H]2C(=O)N3CCC[C@H]3C(=O)N3CCCC[C@H]3C(=O)N[C@@H](C)C(=O)N3C[C@H](C)C[C@H]3C(=O)O[C@H]2C)cc1 | 33.5% | 28.5% | 62.8% | 30.1% | 25.6% | 29.8% | 31.8% | 23.1% | 28.2% | 7.51% (active) | 28.8% | 14.3% | 35% | 4.01% (active) | 28.8% | 28.8% | 18.5% | 48.6% | 18% | 34%
10 | CCCOc1ccc(-c2nc(-c3ccc(N)cc3)cs2)cc1 | 96.8% | 111% | 103% | 107% | 98% | 94.4% | 89.3% | 93.5% | 87.1% | 143% | 133% | 85.3% | 116% | 99% | 99.5% | 133% | 89.3% | 103% | 111% | 111%
11 | CCOC(=O)C(=Cc1ccccc1[N+](=O)[O-])C(=O)OCC | 14.4% | 42.3% | 89.2% | 27.3% | 49.5% | 9.84% (active) | -1.64% (active) | 53.6% | 28.2% | -42.2% (active) | -51.5% (active) | 0.762% (active) | 67.3% | 9.18% (active) | 0.0546% (active) | 13.3% | 95.5% | -15.5% (active) | 42% | 25.2%
12 | COc1ccc2nc3cc(Cl)ccc3c(Nc3ccc(O)c(CN4CCCC4)c3)c2c1 | 47.3% | 97.5% | 7.91% (active) | 26.9% | -27.4% (active) | 31.9% | -40.7% (active) | 27.7% | -21.8% (active) | -19.8% (active) | -9.64% (active) | -6.52% (active) | -86.6% (active) | 11.7% | -84% (active) | 38.5% | 8.91% (active) | -87.4% (active) | -81.1% (active) | -83.2% (active)
13 | Cc1ccc(S(=O)(=O)NCCCNc2nccc(-c3c(-c4cccc(F)c4)nc4occn34)n2)cc1 | 102% | 67.6% | 77.9% | 88.5% | 75.7% | 82.5% | 71.6% | 53.2% | 73.3% | 66% | 73.8% | 36.7% | 64.6% | 64% | 77.7% | 61.6% | 100% | 95.1% | 91.5% | 57%
14 | CC(C)(C)OC(=O)N1C=C/C(=C\Cn2cc(-c3ccccc3)nn2)CC1 | 65% | 72% | 80.9% | 89.3% | 84.7% | 62.9% | 74.6% | 83.8% | 79.6% | 109% | 88.2% | 41.4% | 65.7% | 75.9% | 91.8% | 81% | 61% | 79.5% | 66% | 56.5%
15 | O=C(Nc1ccc(Oc2ccc(F)cc2)c(Cl)c1)c1cnccn1 | 65.6% | 74.4% | 82.2% | 56.2% | 28% | 58.2% | 54.2% | 43.7% | 81% | 69.3% | 79.5% | 21.1% | 70.1% | 58.7% | 72.3% | 72.2% | 72.9% | 67.1% | 79.8% | 92.4%
